The record followed here is PubChem BioAssay (NCATS).

The structures appear in SMILES notation. Results filed as inconclusive are left out. Values without a mark were called inactive. Calls come from the whole dose curve; as a rule, active = well fitted cell-killing curve with a large enough effect; inconclusive = small, poorly fitted or top-dose-only effect; inactive = no such curve, though single readings can be large or run the other way.

This test in a line: qHTS of pediatric cancer cell lines to identify multiple opportunities for drug repurposing: Primary screen for NB1643 cells (AID 1347099).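 Note: plate controls were DMSO neutral control for no effect and bortezomib positive control for full effect; nearly all actives have a fitted effect of over 50% in size.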 To be noted: NB1643 neuroblastoma viability, CellTiter-Glo luminescence, 48 h; series mostly up to 46 µM; activity change, negative = cytotoxic: at the top concentration. An outline of the steps:
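Following a 5-hour attachment period, cells at 500-1,000/well received compounds and were cultured for 48 hours. CellTiter-Glo was added and luminescence read to estimate viable, metabolically active cells.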
A general note: Quantitative high-throughput screening tests each substance at several concentrations.
`C[C@@]12CCC[C@H]1[C@@H]1CC[C@H]3C[C@@H](O)CC[C@]3(C)[C@H]1CC2`: the “activity change, negative = cytotoxic” value is 12%. On to `CCOC(=O)OCC/C(SC(=O)OCC)=C(\C)N(C=O)Cc1cnc(C)nc1N`, for which the “activity change, negative = cytotoxic” value is 11.5%. In the case of `CO/N=C(\C(=O)O)c1csc(NC(=O)CCl)n1`, the “activity change, negative = cytotoxic” value was 14.1%. Regarding `Nc1ncnc2nc[nH]c12`, the “activity change, negative = cytotoxic” value is 27.3%. Take `Cc1nc(C2CCCCC2)c(-c2ccc(S(N)(=O)=O)c(F)c2)o1`: the “activity change, negative = cytotoxic” value was -0.446%. With `CC(C)(C)CC(=O)OCC(=O)[C@@]1(O)CC[C@H]2[C@@H]3CCC4=CC(=O)C=C[C@]4(C)[C@H]3[C@@H](O)C[C@@]21C` the figure was 6.4%; with `O=C1Nc2cc(Cl)ccc2Oc2ccccc21`, -4%; with `CC(COc1ccccc1)NN` (stereo unspecified), 21.5%. `CC(C)=CCC/C(C)=C/CC/C(C)=C/C(=O)OCC(=O)[C@@]1(O)CC[C@H]2[C@@H]3CCC4=CC(=O)C=C[C@]4(C)[C@H]3[C@@H](O)C[C@@]21C`: the “activity change, negative = cytotoxic” value is 0%. As to `CCc1cc(S(=O)(=O)O)c2cc(C(C)C)cccc1-2`, the “activity change, negative = cytotoxic” value was 21.6%. As to `Oc1ccc(CCNCCCCCCNCCc2ccccc2)cc1O`, the “activity change, negative = cytotoxic” value is -23.6%. In the case of `CC1c2ccccc2CN1NC(=O)c1ccc(Cl)c(S(N)(=O)=O)c1` (stereo unspecified), the “activity change, negative = cytotoxic” value is 9.41%. With `O=C(O)c1[nH]n(-c2ccc(S(=O)(=O)O)cc2)c(=O)c1N=Nc1ccc(S(=O)(=O)O)cc1`, the “activity change, negative = cytotoxic” value is 3.3%. On to `CC(CC(C#N)(c1ccccc1)C(C)C)N(C)C` (stereo unspecified), for which the “activity change, negative = cytotoxic” value is 11.6%. Take `CN(CC1(C)CCCO1)S(=O)(=O)c1ccc(Cl)c(S(N)(=O)=O)c1` (stereo unspecified): the “activity change, negative = cytotoxic” value is 19.3%. For the compound `C[C@H]1C[C@H]2[C@@H]3CCC4=CC(=O)C=C[C@]4(C)[C@H]3C(=O)C[C@]2(C)[C@@]1(O)C(=O)CO`, the “activity change, negative = cytotoxic” value is 9.18%.
